Compounds without any hit were thinned out: in the full panel of roughly 83,000, 20% have a hit.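 Percent growth is the endpoint: 0 to 100 indicates growth inhibition (40 means 60% inhibition), 0 means no net growth, and negative values indicate cell death.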 A number with no mark means an inactive call. Active and inactive are the calls of the source. How the source made its calls: active means growth percent below 10; inactive means the rest.

Experiment in all cases: NCI-60 one-dose screen, 48 h (100 = growth as untreated, 0 = no growth, -100 = all killed)
Common to all, as to details: 10 µM unless noted

The subject of test [1] is NCI-H23 lung.
In test [2] the test system is NCI-H226 lung.
Test [3] has as its system NCI-H322M lung.
For test [4], the system named is NCI-H460 lung.
The subject of test [5] is HOP-92 NSCLC.
The test system of test [6] is A549/ATCC NSCLC.
Test [7] deals with 786-0 renal.
Test [8] has as its system COLO 205 colon.
In test [9] the test system is DU-145 prostate.
Test [10] relates to K-562 leukemia.
Test [11] concerns MALME-3M melanoma.
Test [12] deals with MDA-MB-231 breast.
In test [13] the test system is RXF 393 renal.
Test [14] has as its system SF-268 CNS.
Test [15] has as its system SF-295 CNS.
The subject of test [16] is SF-539 CNS.
Test [17] has as its system UACC-257 melanoma.
Test [18] concerns M14 melanoma.
Test [19] concerns HOP-62 NSCLC.
In test [20] the test system is NCI-H522 lung.

On to `Cc1cc(I)nc2ccccc12`, for which the growth in [1] was 95.1%; in test [2] it was 104%; in test [3], 102%; in [4] it was 106%; in test [5], 93.5%; in [6] it was 111%. Further, the growth in [7] is 105%; in [8], 106%; in test [9], 120%; in [10] it was 108%; in test [11] it was 114%; in test [12] it was 99.7%. The growth is 122% in [13]; 105% in [14]; 101% in test [15]; 100% in test [16]; 119% in [17]; 111% in test [18].

Regarding `CN(C)c1ccc(/C=C/c2cc[n+](C)c(/C=C/c3ccc(N(C)C)cc3)c2)cc1`, the growth in test [1] is 10.5%; in test [2] it was 34.1%; in test [19] it was 19.3%; in [4], 10.6%; in test [20], -20.2% (active); in test [6], 14.5%. Moreover, the growth is 22.6% in test [7]; -68.7% (active) in test [8]; 23% in [9]; 4.82% (active) in test [10]; 1.82% (active) in test [11]; 8.47% (active) in test [12]. Besides, the growth in test [13] is 28.3%; in test [14] it was 24.2%; in test [15] it was -3.21% (active); in [16] it was 27.1%; in test [17], -18.8% (active); in test [18], 14.4%.

For `Oc1c(Cl)cc(Cl)cc1C(c1cc(Cl)cc(Cl)c1O)C(Cl)(Cl)Cl`, the growth in test [1] was -19.9% (active); in test [2], 5.37% (active); in test [3] it was -21.8% (active); in test [4], -20.7% (active); in test [20], -12.8% (active); in test [6], 1.48% (active). For the same molecule, the growth in test [7] was 9.47% (active); in test [8], -90.9% (active); in [9] it was 19.3%; in test [10] it was 9.05% (active); in test [11] it was -27% (active); in test [12], -25.1% (active). Also, the growth in test [13] was -30.7% (active); in test [14], 11.6%; in [16], 4.37% (active); in test [17], -24.9% (active); in [18], 17.9%.

With `CCOc1ccc(C(CN2CCOCC2)C(C)=O)cc1OC` (configuration not stated), the growth was 98.9% in test [1]; 98.9% in test [2]; 117% in test [3]; 108% in test [4]; 102% in [5]; -51.6% (active) in test [20]. Moreover, the growth is 101% in [6]; 63.7% in [7]; 58% in [8]; 45.5% in test [10]; 84% in [11]; 94.6% in test [12]. Besides, the growth in test [13] was 85.8%; in test [14], 105%; in test [15], 102%; in test [16], 89.6%; in test [17], 90%; in test [18], 93.8%.

Turning to `CCCCCCCCCCCCCCCc1ccc(C(=O)C[n+]2ccccc2)cc1`, the growth is -62% (active) in [1]; -6.49% (active) in [2]; -99% (active) in test [19]; -80.6% (active) in test [4]; -87.1% (active) in test [5]; -90.2% (active) in [20]. The growth in test [6] was -95% (active); in test [8], -90.5% (active); in [9], -97.6% (active); in test [10], -81.6% (active); in test [12], -53.8% (active); in test [14] it was -87% (active). Moreover, the growth in [15] is -74.8% (active); in test [16], -98.4% (active); in test [17], -76.3% (active); in [18], -90.4% (active).

In the case of `Nc1cc(-c2ccccc2)ccc1O`, the growth is 101% in test [1]; 112% in test [2]; 87.2% in test [3]; 102% in test [4]; 96.3% in test [20]; 65.7% in test [6]. Moreover, the growth in test [7] was 97.8%; in test [8], 110%; in [9], 103%; in test [10], 59.2%; in test [11], 121%; in [12], 82.7%. The growth is 30.3% in test [13]; 78.2% in test [14]; 134% in test [15]; 105% in test [16]; 120% in test [17]; 103% in test [18].

Regarding `O=C(Cc1ccccc1)C(F)(F)F`, the growth in test [1] was 103%; in test [2], 105%; in test [19], 102%; in test [4], 103%; in test [5], 104%; in [20], 107%. The growth was 105% in [6]; 94% in [7]; 104% in test [8]; 103% in test [9]; 94.5% in [10]; 99.4% in test [11]. Further, the growth in [12] was 96.5%; in test [13], 104%; in test [14], 98.9%; in test [15], 101%; in [16], 97%; in test [17], 18.1%. The growth in test [18] is 99.6%.

In the case of `Nc1nc(-c2ccccc2)nc(N)c1N=O`, the growth is 97.3% in test [1]; 90.4% in [2]; 100% in [3]; 23.8% in test [4]; 65.3% in [5]; -7.61% (active) in test [20]. Also, the growth in test [6] is 66%; in test [7] it was 83.6%; in [9] it was 88.8%; in test [10], 31.7%; in [11], 91.3%; in test [12], 93.8%. Also, the growth is 63.9% in test [13]; 77.2% in test [14]; 108% in test [15]; 77.5% in test [16]; 54.4% in [17]; 67.3% in [18].
